Measurements: PubChem BioAssay AID1159580 (chemical genetic matrix, 2015)
Hit rate of the full screen: of about 5,500 compounds, about 2,000 (36%) were called active. Roughly 18% stayed inconclusive and do not appear here. Rule as the data show it: active = normalized growth mostly below about 0.91 (no sharp cut-off); inconclusive = no clear call, values can overlap the other calls; inactive = mostly above about 0.92. The list shows a part of the results.

Assay: chemical genetic growth profiling, strain panel (AID 1159580);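 also: tested at 20 µM; growth read once vehicle control cultures reached saturation at 30 °C; 1 = growth at the plate median or of vehicle wells; lower values mean less growth of the strain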
Conditions: S. cerevisiae deletion strains, growth OD
[1] = locus YAL013W, strain DEP1, stronger effect = lower value
[2] = locus YNL153C, strain GIM3, stronger effect = lower value
[3] = locus YPL055C, strain LGE1, stronger effect = lower value
[4] = locus YCL061C, strain MRC1, stronger effect = lower value
[5] = locus YHR030C, strain SLT2, stronger effect = lower value
[6] = locus YJL187C, strain SWE1, stronger effect = lower value
[7] = locus YHR079C, strain IRE1, stronger effect = lower value
[8] = locus YJL095W, strain BCK1, stronger effect = lower value
[9] = locus YJR066W, strain TOR1, stronger effect = lower value
[10] = locus YLR113W, strain HOG1, stronger effect = lower value
[11] = locus YNL183C, strain NPR1, stronger effect = lower value
[12] = locus YOR231W, strain MKK1, stronger effect = lower value
[13] = locus YPL256C, strain CLN2, stronger effect = lower value

Measured: normalized growth

N[C@@]1(C(=O)O)CC[C@@H](C(=O)O)C1
inactive: [1] 1.02 | locus YAL040C, strain CLN3, stronger effect = lower value 1.01 | locus YCL061C, strain MRC1 (second series), stronger effect = lower value 1 | locus YDR363W, strain ESC2, stronger effect = lower value 1.04 | locus YER002W, strain NOP16, stronger effect = lower value 1.01 | locus YGR229C, strain SMI1, stronger effect = lower value 1.03 | [2] 1 | locus YNL175C, strain NOP13, stronger effect = lower value 1.01 | locus YNL197C, strain WHI3, stronger effect = lower value 1.02 | locus YNL224C, strain SQS1, stronger effect = lower value 1.02 | locus YOR083W, strain WHI5 (second series), stronger effect = lower value 1.01 | [3] 1.02

N#C/C(=C\Nc1ccc2c(c1)OCCO2)S(=O)(=O)c1ccc(C(F)(F)F)cn1
inactive: [1] 0.985 | locus YBR229C, strain ROT2, stronger effect = lower value 1 | [4] 1.03 | locus YDL101C, strain DUN1, stronger effect = lower value 0.995 | locus YDL134C, strain PPH21, stronger effect = lower value 1 | locus YDR150W, strain NUM1, stronger effect = lower value 1.01 | locus YEL061C, strain CIN8, stronger effect = lower value 0.974 | locus YGR078C, strain PAC10, stronger effect = lower value 1.02 | locus YHR087W, strain rtc3, stronger effect = lower value 1.01 | locus YJR043C, strain POL32, stronger effect = lower value 1.02 | locus YJR075W, strain HOC1, stronger effect = lower value 1.02 | locus YKL190W, strain CNB1, stronger effect = lower value 0.98 | locus YLR039C, strain RIC1, stronger effect = lower value 1.02 | locus YLR058C, strain SHM2 (second series), stronger effect = lower value 1 | locus YLR262C, strain YPT6, stronger effect = lower value 1.01 | locus YML094W, strain GIM5, stronger effect = lower value 0.906 | locus YMR219W, strain ESC1, stronger effect = lower value 0.993 | locus YMR263W, strain SAP30, stronger effect = lower value 1.02 | [2] 1.02 | locus YNL322C, strain KRE1, stronger effect = lower value 0.996 | locus YNR030W, strain Alg12, stronger effect = lower value 0.978 | [3] 1.11 | locus YPL241C, strain CIN2, stronger effect = lower value 0.966 | locus YPR135W, strain CTF4, stronger effect = lower value 1.06
active: [5] 0.593 | [6] 0.733 | locus YLR085C, strain ARP6, stronger effect = lower value 0.742 | locus YNL298W, strain CLA4 (second series), stronger effect = lower value 0.835

O=C(O)c1cccc2cccc(C(=O)O)c12
active: locus YAR019C, strain CDC15, stronger effect = lower value 0.085 | locus YBL105C, strain PKC1, stronger effect = lower value 0.0837 | locus YBR135W, strain CKS1, stronger effect = lower value 0.0904 | locus YBR136W, strain MEC1, stronger effect = lower value 0.0904 | locus YBR160W, strain CDC28, stronger effect = lower value 0.086 | locus YDL017W, strain CDC7, stronger effect = lower value 0.0824 | locus YDL028C, strain MPS1, stronger effect = lower value 0.0878 | locus YDL108W, strain KIN28, stronger effect = lower value 0.0876 | locus YDL214C, strain PRR2, stronger effect = lower value 0.0872 | locus YDR052C, strain DBF4, stronger effect = lower value 0.0886 | locus YDR054C, strain cdc34, stronger effect = lower value 0.0879 | locus YDR477W, strain SNF1, stronger effect = lower value 0.0946 | locus YER123W, strain YCK3, stronger effect = lower value 0.0991 | locus YER133W, strain GLC7, stronger effect = lower value 0.0939 | locus YFL009W, strain cdc4, stronger effect = lower value 0.0889 | locus YFL029C, strain CAK1, stronger effect = lower value 0.0833 | locus YFR003C, strain YPI1, stronger effect = lower value 0.0828 | locus YFR019W, strain FAB1, stronger effect = lower value 0.0952 | locus YGR040W, strain KSS1, stronger effect = lower value 0.11 | locus YGR052W, strain FMP48, stronger effect = lower value 0.113 | locus YGR092W, strain DBF2, stronger effect = lower value 0.107 | [5] 0.123 | [7] 0.109 | locus YHR082C, strain KSP1, stronger effect = lower value 0.135 | locus YHR205W, strain SCH9, stronger effect = lower value 0.0046 | locus YIL147C, strain SLN1, stronger effect = lower value 0.0851 | [8] 0.118 | locus YJL128C, strain PBS2, stronger effect = lower value 0.0989 | locus YJL157C, strain FAR1, stronger effect = lower value 0.0897 | locus YJR016C, strain ILV3, stronger effect = lower value 0.0848 | locus YJR066W, strain TOR1 (second series), stronger effect = lower value 0.101 | [9] 0.145 | locus YKL048C, strain ELM1, stronger effect = lower value 0.12 | locus YKL067W, strain YNK1, stronger effect = lower value 0.0918 | locus YKL101W, strain HSL1, stronger effect = lower value 0.114 | locus YKL193C, strain SDS22, stronger effect = lower value 0.0868 | locus YKL203C, strain TOR2, stronger effect = lower value 0.108 | [10] 0.184 | locus YLR133W, strain CKI1, stronger effect = lower value 0.0857 | locus YLR403W, strain SFP1, stronger effect = lower value 0.00123 | locus YML070W, strain DAK1, stronger effect = lower value 0.117 | locus YMR001C, strain CDC5, stronger effect = lower value 0.0843 | locus YMR205C, strain PFK2 (second series), stronger effect = lower value 0.0905 | locus YMR277W, strain FCP1, stronger effect = lower value 0.0893 | locus YNL006W, strain LST8, stronger effect = lower value 0.077 | locus YNL020C, strain ARK1, stronger effect = lower value 0.0896 | locus YNL161W, strain CBK1, stronger effect = lower value 0.0944 | [11] 0.112 | locus YNL207W, strain RIO2, stronger effect = lower value 0.0871 | locus YNL222W, strain SSU72, stronger effect = lower value 0.089 | locus YNL307C, strain MCK1 (second series), stronger effect = lower value 0.103 | locus YOL078W, strain AVO1, stronger effect = lower value 0.0865 | locus YOL136C, strain PFK27, stronger effect = lower value 0.0961 | locus YOR061W, strain CKA2, stronger effect = lower value 0.0989 | locus YOR119C, strain RIO1, stronger effect = lower value 0.104 | [12] 0.115 | locus YOR329C, strain SCD5, stronger effect = lower value 0.082 | locus YPL031C, strain PHO85, stronger effect = lower value 0.102 | locus YPL153C, strain RAD53, stronger effect = lower value 0.101 | locus YPL204W, strain HRR25, stronger effect = lower value 0.0938 | locus YPL209C, strain IPL1, stronger effect = lower value 0.0815 | [13] 0.162 | locus YPR025C, strain CCL1, stronger effect = lower value 0.0896 | locus YPR106W, strain ISR1, stronger effect = lower value 0.281 | strain NNK1, stronger effect = lower value 0.0867 | strain TSCII, stronger effect = lower value 0.0877

O=C(O)c1cccc(O)c1O
inactive: locus YAL021C, strain ccr4, stronger effect = lower value 1.02 | locus YAL026C, strain drs2, stronger effect = lower value 1.02 | locus YAL030W, strain snc1, stronger effect = lower value 1.01 | locus YBL061C, strain skt5, stronger effect = lower value 1.03 | locus YBR009C, strain hhf1, stronger effect = lower value 1.02 | locus YBR023C, strain chs3, stronger effect = lower value 1.02 | locus YBR171W, strain sec66, stronger effect = lower value 1.03 | locus YBR231C, strain swc5, stronger effect = lower value 1.02 | locus YBR279W, strain paf1, stronger effect = lower value 1.02 | locus YCL011C, strain gbp2, stronger effect = lower value 1.02 | locus YCL016C, strain dcc1, stronger effect = lower value 1.01 | [4] 1.01 | locus YCL069W, strain vba3, stronger effect = lower value 1.02 | locus YCR088W, strain abp1, stronger effect = lower value 1.02 | locus YDL005C, strain med2, stronger effect = lower value 1.02 | locus YDL040C, strain nat1, stronger effect = lower value 1.02 | locus YDR001C, strain nth1, stronger effect = lower value 1.02 | locus YDR069C, strain doa4, stronger effect = lower value 1.02 | locus YDR137W, strain rgp1, stronger effect = lower value 1.02 | locus YDR159W, strain sac3, stronger effect = lower value 1.03 | locus YDR195W, strain ref2 0.997 | locus YDR297W, strain sur2, stronger effect = lower value 1.02 | locus YDR334W, strain swr1, stronger effect = lower value 1.02 | locus YDR335W, strain msn5, stronger effect = lower value 1.02 | locus YDR392W, strain spt3, stronger effect = lower value 1.04 | locus YEL003W, strain gim4, stronger effect = lower value 1.02 | locus YEL037C, strain rad23, stronger effect = lower value 1.02 | locus YEL061C, strain CIN8 (second series), stronger effect = lower value 1.02 | locus YER015W, strain faa2, stronger effect = lower value 1.03 | locus YER016W, strain bim1, stronger effect = lower value 1.01 | locus YER111C, strain swi4, stronger effect = lower value 1.03 | locus YER155C, strain BEM2 (second series), stronger effect = lower value 1.04 | locus YFR010W, strain ubp6, stronger effect = lower value 1.02 | locus YGL167C, strain pmr1, stronger effect = lower value 1.02 | locus YGL173C, strain kem1, stronger effect = lower value 1.03 | locus YGL227W, strain vid30, stronger effect = lower value 1.03 | locus YGL240W, strain doc1, stronger effect = lower value 1.02 | locus YGL253W, strain hxk2, stronger effect = lower value 1.02 | locus YHR013C, strain ard1, stronger effect = lower value 1.02 | locus YHR027C, strain rpn1, stronger effect = lower value 1.01 | [5] 1.06 | [7] 1.03 | locus YHR142W, strain chs7, stronger effect = lower value 1.01 | locus YJL092W, strain hpr5, stronger effect = lower value 1.02 | locus YJL095W, strain BCK1 (second series), stronger effect = lower value 1.01 | [8] 1.03 | locus YJL115W, strain asf1, stronger effect = lower value 1.03 | locus YJL129C, strain trk1, stronger effect = lower value 1.04 | locus YJL154C, strain vps35, stronger effect = lower value 1.02 | locus YJL164C, strain tpk1, stronger effect = lower value 1 | locus YJL166W, strain qcr8, stronger effect = lower value 1.02 | [6] 1.03 | [9] 0.99 | locus YKL160W, strain elf1, stronger effect = lower value 1.03 | locus YKR026C, strain gcn3, stronger effect = lower value 1.03 | locus YKR091W, strain srl3, stronger effect = lower value 1.02 | locus YLL001W, strain dnm1, stronger effect = lower value 1.02 | locus YLL026W, stronger effect = lower value 1.02 | locus YLL041C, strain sdh2, stronger effect = lower value 1.02 | locus YLR027C, strain aat2, stronger effect = lower value 1.01 | [10] 1.06 | locus YLR221C, strain rsa3, stronger effect = lower value 1.01 | locus YLR258W, strain gsy2, stronger effect = lower value 1.02 | locus YLR262C, strain YPT6 (second series), stronger effect = lower value 1.02 | locus YLR320W, strain mms22, stronger effect = lower value 1.03 | locus YLR342W, strain FKS1, stronger effect = lower value 1.03 | locus YLR357W, strain rsc2, stronger effect = lower value 1.01 | locus YLR370C, strain arc18, stronger effect = lower value 1.01 | locus YLR384C, strain iki3, stronger effect = lower value 1.02 | locus YML120C, strain ndi1, stronger effect = lower value 1.01 | locus YMR058W, strain fet3, stronger effect = lower value 1.02 | locus YMR125W, strain sto1, stronger effect = lower value 1.04 | locus YMR129W, stronger effect = lower value 1.03 | locus YMR205C, strain PFK2, stronger effect = lower value 1.03 | locus YMR231W, strain pep5, stronger effect = lower value 1.02 | locus YNL071W, strain lat1, stronger effect = lower value 1.01 | [11] 0.987 | locus YNL209W, strain ssb2, stronger effect = lower value 1.02 | locus YNL248C, strain rpa49, stronger effect = lower value 1.01 | locus YNL322C, strain KRE1 (second series), stronger effect = lower value 1.02 | locus YNR049C, strain mso1, stronger effect = lower value 1.02 | locus YOR001W, strain rrp6, stronger effect = lower value 1.03 | locus YOR070C, strain gyp1, stronger effect = lower value 1.02 | locus YOR080W, strain dia2, stronger effect = lower value 1.02 | locus YOR083W, strain WHI5, stronger effect = lower value 1.03 | locus YOR106W, strain vam3, stronger effect = lower value 1.02 | [12] 1.05 | locus YOR265W, strain rbl2, stronger effect = lower value 1.01 | locus YOR270C, strain vph1, stronger effect = lower value 1.05 | locus YOR290C, strain snf2, stronger effect = lower value 1.03 | locus YPL051W, strain arl3, stronger effect = lower value 1.02 | locus YPL078C, strain atp4, stronger effect = lower value 1.03 | locus YPL106C, strain sse1, stronger effect = lower value 1.02 | locus YPL240C, strain hsp82, stronger effect = lower value 1.03 | [13] 1.05
